# Bioassay records (PubChem)
# Mdm2 MdmX PPI = inhibitors of human Mdm2/MdmX interaction | SaOS-2 split-luciferase Mdm2/MdmX complementation, luminescence | inhibition, % at 8 µM | actives 3% (n = 330,000) | AID 485346;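 active = inhibition of at least 50% at 8 µM in the primary screen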
# Jurkat NFkB inh = inhibitors of the PMA/ionomycin-induced NF-kB reporter in Jurkat cells. PMA/ionomycin-induced NF-kB luciferase reporter, luminescence. inhibition, % at 4 µM. actives 0.53% (n = 330,000). AID 435003; in the data active = inhibition above about 50%
# Beta apoptosis = blocks beta cell apoptosis. INS-1E cytokine-induced death, ATP luminescence, 48 h; percent of positive-control rescue, neutral wells zero. protection from apoptosis, % (concentration not given with the values). actives 0.8% (n = 300,000). AID 435005;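 active = Every replicate reaches about 75%, or at least half do and their mean reaches it too, limit read from the data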;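 note: 0% = cytokine-treated negative control wells and 100% = positive control rescue; higher means more ATP so stronger rescue from cytokine killing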
# 697 NFkB inh = inhibitors of the PMA/ionomycin-induced NF-kB reporter in 697 B cells | 697 B-cell NF-kB luciferase reporter, 16 h | inhibition, % at 4 µM | actives 0.33% (n = 330,000) | AID 435022; in the data active = inhibition above about 35%
# Gli-Sufu block = blocks Gli-Sufu signaling in a luciferase reporter. inhibition, % at 5 µM. actives 0.74% (n = 340,000). AID 588413. Sufu-KO-LIGHT fibroblasts, Gli luciferase reporter luminescence;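 active = inhibition above about 55%, limit read from the data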;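 note: 0% = DMSO-treated cells and 100% = wells with medium but no cells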
# CSC inhib = blocks cancer stem cells; inhibition, % at 7.5 µM; actives 1.1% (n = 300,000); cancer stem cell-like cells viability, luminescence; in the data active = inhibition above about 75%; tested in HMLE shEcad cells
# * = called active by the depositor; . = no result given. Sampled rows, rich in hits. Any-hit rate of the full collection: about 4.5%.
SMILES,Mdm2 MdmX PPI,Jurkat NFkB inh,Beta apoptosis,697 NFkB inh,Gli-Sufu block,CSC inhib
CC(C)(C)OC(=O)NCc1ccc(NC(=O)c2nc[nH]c2C(=O)NCCCCCCNC(=O)c2[nH]cnc2C(=O)Nc2ccc(CNC(=O)OC(C)(C)C)cc2)cc1,8,-3,7,2,12,5
O=C(CSCc1cccc(Cl)c1)Nc1ccccc1-c1ccccc1,28,-2,-4,13,5,75*
CC(C)=C(NC(=O)c1ccccc1)C(=O)NC(Cc1ccccc1)C(=O)O (centres undefined),13,-9,10,-1,16,9
O=C(c1ccco1)n1c(=S)nc2ccccn21,-87,-57,-5,-81,4,-5
CC(C)N1CCSC1=S,.,.,.,.,1,.
CC(=O)Nc1ccc(-c2csc(NC(=O)CCCc3cccs3)n2)cc1,14,0,2,2,-1,75*
Clc1ccccc1Cn1c(/C=C/c2ccco2)nc2ccccc21,.,.,-6,.,-3,112*
COc1cc(OC)cc(-c2c(-c3cccs3)c3cc(-c4ccn[nH]4)ccc3n2C)c1,21,-17,3,-1,7,87*
Cc1ccc(SCC(=O)OC(C)C(=O)NC2CCCCC2C)c(C)c1 (centres undefined),8,0,-5,7,1,12
Cc1cc(C)cc(C(=O)NC(=S)Nc2ccc(-c3cc4ccccc4oc3=O)cc2)c1,35,-17,3,22,12,11
CC(=O)Nc1ccc(NC(=O)C(C)Sc2nc3ccccc3c(=O)n2CC2CCCO2)cc1 (centres undefined),18,0,.,25,-1,-9
Clc1ccc(CSc2nnnn2-c2ccc3c(c2)OCO3)c(Cl)c1,30,11,0,-7,3,82*
CCOC(=O)C1CCCN(S(=O)(=O)c2cnc(Cl)c(Br)c2)C1 (centres undefined),-7,0,6,11,9,14
Cc1cc(C)c(C)c(S(=O)(=O)N2CCC(C(=O)Nc3ccc(S(=O)(=O)N4CCOCC4)cc3)CC2)c1C,46,5,35,-62,32,.
COc1ccc(-c2sc3ccccc3c2-c2ccc(O)cc2)cc1,37,16,9,3,20,107*
O=C1C2C(c3ccccc3)(C(=O)N1c1ccc(Cl)cc1)C2(c1ccccc1)c1ccccc1 (centres undefined),31,9,1,8,-8,75*
Cc1ccc(-c2[nH]ncc2/C=N/n2c(COc3ccccc3C)nc3ccccc3c2=O)cc1,30,4,93*,14,-3,-8
Cc1cc(C)n(CC(=O)NNC(=O)COc2ccc(Br)cc2F)n1,1,2,-1,15,5,-17
O=C(c1ccccc1)c1c[nH]c(C(=O)NNc2ccccc2)c1,28,20,12,31,4,97*
CN1C(=O)NC(c2ccc(Cl)cc2)C2=C1CC(C)(C)CC2=O (centres undefined),7,1,-4,-1,-1,-4
COc1ccc(N=N/C(=C\O)C(=O)c2cccs2)cc1,43,-11,.,-28,1,88*
Cc1cccc(OCc2nnc(SCc3nc4ccccc4c(=O)[nH]3)o2)c1,17,-11,8,-7,4,15
O=C(Nc1ccc(OC(F)F)c(Cl)c1)C(c1ccccc1)c1ccccc1,19,-9,95*,-6,23,40
Cc1ccc(-c2ccc([C@H]3[C@@H]4C=CCC[C@@]4(C)C(=O)N3Cc3ccccc3)c(F)c2)cc1,39,14,5,18,-2,96*
CNC(C)C(=O)NC(C(=O)N1CCCC1C(=O)NNc1ccccc1)C(C)C (centres undefined),-20,4,5,-3,13,98*
SMILES,Mdm2 MdmX PPI,Jurkat NFkB inh,Beta apoptosis,697 NFkB inh,Gli-Sufu block,CSC inhib
COc1cc(OC)cc(-c2c(-c3cccs3)c3cc(Br)ccc3n2C)c1,21,15,6,8,3,46
Cc1ccc(Nc2nc(C)c3c(n2)CC(C)CC3=O)c(C)c1 (centres undefined),23,-2,1,-7,1,-4
Cc1ccc(-n2c(SCC(=O)c3c(N)n(C)c(=O)n(C)c3=O)nc3sc4c(c3c2=O)CCCC4)c(C)c1,39,25,102*,13,15,5
Cc1ccccc1OCC(=O)Nc1sc2c(c1C#N)CC(C)(C)NC2(C)C,24,-2,2,-13,43,18
O=C(Nc1ccccc1Br)c1cc(=O)c2ccccc2o1,-44,-72,3,-4,-48,-1
O=S(=O)(Nc1nc(-c2sccc2Cl)cs1)c1cc(Cl)ccc1Cl,2,-63,2,-66,11,119*
CCCN(CC(=O)Nc1ccccc1OC)Cc1c(O)ccc2ccccc12,21,4,3,-3,-3,-12
CCCc1c(C(=O)NNc2cccc(Cl)c2)cnn1-c1ccccc1,-3,1,-5,20,-1,80*
N#Cc1c(-c2ccccc2)nc(SCc2ccc(Cl)cc2)[nH]c1=O,17,7,-11,7,-24,104*
O=C(Nc1cccnc1Cl)c1cc([N+](=O)[O-])ccc1Cl,31,-38,0,-35,6,-2
O=C(Nc1ccc(-c2nnc3n2CCCCC3)cc1)c1ccco1,0,5,-2,8,-3,-3
c1ccc(-c2ccc3ccccc3n2)cc1,-25,-92,2,-83,-73,13
Cc1cc(C)c(S(=O)(=O)/N=C2/C=C(Sc3ncn[nH]3)C(=O)c3ccccc32)cc1C,.,.,129*,.,1,103*
COc1c(CC=C(C)C)cc(C2CC(=O)c3c(O)cc(O)cc3O2)cc1CC=C(C)C (centres undefined),21,-17,108*,-34,-5,100*
O=[N+]([O-])c1ccccc1CN1CCN(Cc2c[nH]c3ccccc23)CC1,-8,19,116*,5,19,-7
CC1=C(CC(=O)c2ccc(Cl)cc2)C(=O)c2ccccc2C1=O,-3,-53,99*,-63,-13,41
COc1cc(/C=C/c2[nH]c(=O)[nH]c(=O)c2[N+](=O)[O-])ccc1OCCC(C)C,2,-16,10,12,6,77*
CC(=O)Nc1cc(OC(C)=O)c2nonc2c1OC(C)=O,48,21,-3,6,-4,106*
Cc1ccc(NC(=O)Cn2c(=O)cnc3ccccc32)cc1S(=O)(=O)N1CCOCC1,7,0,1,14,-25,-16
O=C(N/N=C/c1sc2ccccc2c1O)c1cccc2ccccc12,.,.,97*,.,25,97*
COc1ccc(C(=O)NCc2ccccc2CN2CCCC2)cc1S(=O)(=O)N1CCOCC1,36,-1,.,6,2,.
S=c1nc[nH]c2c1ncn2C1CCCO1 (centres undefined),23,10,0,8,4,122*
